Values joined by “and” are separate entries in the source; they are usually repeats but may differ in a detail not shown here. Equal entries are not always repeated. Inconclusive results are not listed. Active and inactive are the calls of the source. Unless noted, calls follow the shape of the dose curve; as a rule, active = well fitted curve in the direction sought with a large enough effect; inconclusive = small, poorly fitted or top-dose-only effect, or another doubt; inactive = no such curve, though single readings can be large; an effect the other way counts as inactive or inconclusive.

For experiment [1], the target named is Cytochrome P450 3A4 (Homo sapiens) (UniProt P08684). The experiment in a line: qHTS Assay for Inhibitors and Substrates of Cytochrome P450 3A4 (AID 884). Also: nearly all actives have a fitted effect of over 50% in size. Also: potency is read from the fitted curve at half-maximal effect. As to activity change, negative = inhibition: % is scaled to controls: 0 for no effect and ±100 for the full control effect. The procedure, abridged: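 Luminescent readout of luciferin produced by CYP3A4 (20 nM) dealkylation of Luciferin-PPXE, 25 uM (its KM). NADPH-driven reaction ran 60 min at RT after 10 min compound preincubation; data scaled to 57 uM ketoconazole as 100% inhibition.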
(In general: Quantitative high-throughput screening tests each substance at several concentrations.)

Experiment [2] can be described thus: Confirmation and Secondary Assay for Modulators of Hemoglobin Beta Chain Splicing at IVS2 654 locus (AID 910).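 Also: HeLa cells stably carrying EGFP split by mutant beta-globin IVS2-654 intron; % of control where 0% means no effect.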 The procedure, abridged: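 HeLa cells stably expressing EGFP interrupted by β-globin IVS2-654 intron, seeded overnight in Opti-MEM/2% FCS, then treated 2 days at 37 °C. Restored splicing read as total peak GFP intensity per well by laser scanning cytometry (488 nm excitation, 500–520 nm emission); 500 nM antisense PNA as control.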

Experiment [3] in a line: Confirmation and Secondary Assay for Modulators of Hemoglobin Beta Chain Splicing at IVS2 705 locus (AID 930).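 Also: HeLa cells stably expressing the EGFP-705 splicing reporter; GFP fluorescence per well restored by corrected splicing of the IVS2-705 intron in EGFP; % of control where 0% means no effect.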 The procedure, abridged: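 Stable HeLa line with EGFP disrupted by mutant beta-globin intron 2 (705). Overnight attachment, then 2 days of compound at 37C, 5% CO2. Signal: peak GFP intensity summed over objects 5-250 µm.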
Experiment [4] is described as follows: qHTS Assay for Lipid Storage Modulators (AID 1519; calls by dose curve). Conditions: Drosophila S3 cells, BODIPY lipid droplet/cell ratio, laser cytometry, cells loaded with oleic acid. The procedure, abridged: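 Cells seeded at 5,000 per well were treated with compounds over a concentration series and loaded with oleic acid (400 uM, as added). Lipid droplet fluorescence (488 nm excitation, 500-530 nm channel) was read by laser-scanning cytometry and normalized to 20 uM Triacsin C.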

Experiment [5] has as its target Ubiquitin carboxyl-terminal hydrolase 1 (Homo sapiens) (UniProt O94782). In words: Inhibitors of USP1/UAF1: Pilot qHTS (AID 504865).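 Also: rhodamine fluorescence freed from ubiquitin-rhodamine substrate followed over time; top concentration of the series differs between compounds; % is scaled to controls: 0 for no effect and ±100 for the full control effect; nearly all actives have a fitted effect of over 35% in size.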 A digest of the protocol:
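Deubiquitinase activity followed as kinetic rhodamine fluorescence release from 150 nM Ub-Rho. 1 nM USP1/UAF1 with compound, after 15 min room-temperature preincubation, in HEPES pH 7.8 buffer containing TCEP, EDTA, BSA and Tween-20.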

The target of experiment [6] is Cytochrome P450 3A4 (Homo sapiens) (UniProt P08684). In words: qHTS Assay for Activators of Cytochrome P450 3A4 (AID 885). Also: nearly all actives have a fitted effect of over 65% in size. The procedure, abridged: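 Human CYP3A4 dealkylates Luciferin-PPXE to luciferin, which luciferase detection converts to light. Substrate was at its KM (25uM), buffer 200mM KPO4, reaction 60 min at RT.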
Experiment [7] deals with Mitogen-activated protein kinase 10 (Mus musculus) (UniProt Q61831). In words: JNK3 AlphaScreen Assay (AID 530; active = well fitted curve in either direction with a large enough effect, not every such curve was filed as active;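 also: kinase came from lysate of stimulated human HepG2 cells; signal reports phosphorylation of biotinylated GST-cJun 1-79 at Ser73 with 10 µM ATP; % is scaled to controls: 0 for no effect and ±100 for the full control effect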). The procedure, abridged: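 Activity was read by AlphaScreen after JNK3-containing HepG2 lysate (cytokine pre-activated) phosphorylated biotinylated GST-cJun with 10 uM ATP at room temperature. Phospho-Ser73 cJun antibody with Protein-A acceptor beads provided detection.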
In general terms: Bead proximity is the source of the signal in Alpha formats.

Experiment [8] can be described thus: AP1 Signaling Pathway (AID 357; active = well fitted curve in either direction with a large enough effect, not every such curve was filed as active;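 also: ME-180 reporter cells stimulated with EGF at its EC50 level; % is scaled to controls: 0 for no effect and ±100 for the full control effect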). Conditions: ME-180 AP-1-bla reporter, EGF-induced, beta-lactamase ratio, 5 h; at 7.69 µM (top of the series) unless noted. The procedure, abridged:
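Read-out was the 460nm/530nm emission ratio (excitation 405nm) after CCF4 loading for 2.5 hours at room temperature. Cells carried an AP-1-driven beta-lactamase reporter, were stimulated with EC50 EGF plus compound for 5 hours, and AC50 values came from titrations.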

Experiment [9] has as its target Cytochrome P450 1A2 (Homo sapiens) (UniProt P05177). In words: p450-cyp1a2 (AID 410; calls by dose curve). The procedure, abridged:
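Luminescent demethylation readout: Luciferin-ME (100uM, equal to Km) turned over by 20nM CYP1A2 for 60 min at room temperature after NADPH regeneration addition, following 10 min compound preincubation. Normalization used 57 uM furafylline as full inhibition.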

A short description of experiment [10]: Stat Signaling Pathway (AID 446; active = well fitted curve in either direction with a large enough effect, not every such curve was filed as active;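 also: ME-180 cervical cancer cells given 40 pM IL-6 alongside compound; SIE-controlled beta-lactamase reporter measured as 460/530 nm FRET emission ratio; % is scaled to controls: 0 for no effect and ±100 for the full control effect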). The following applies: ME-180 (cervical carcinoma) SIE beta-lactamase reporter, IL-6 stimulated, 5 h; at 7.69 µM (top of the series) unless noted. The procedure, abridged:
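Normalization used AC90 stimulation (300 pM IL-6) and AC90 inhibition (125 nM pan-JAK inhibitor at 40 pM IL-6). The underlying signal is SIE-driven beta-lactamase in ME-180 cells after 5 h IL-6 exposure with compound.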

Experiment [11] has as its target 3',5'-cyclic-AMP phosphodiesterase 4B (Homo sapiens) (UniProt Q07343). In words: qHTS Assay for Inhibitors of PDE-IV (AID 607; active = well fitted activation curve with a large enough effect in the main read-out, with a control signal flat, not every such curve was filed as active; also: % of control where 0% means no effect). A digest of the protocol: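 HEK293 ACTOne cells with CNG channel (1000/well), endogenous PDE4; membrane potential dye, compounds up to 22.9 uM final. Fluorescence Ex 535/Em 590; RO 20-1724 (100 uM final) as reference.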
[12] abbreviates: measured here: cell count channel max response.
Where [13] appears, read: measured here: lipid channel max response.

Cytochrome P450 3A4 (Homo sapiens), sequence (P08684 whole entry, looked up): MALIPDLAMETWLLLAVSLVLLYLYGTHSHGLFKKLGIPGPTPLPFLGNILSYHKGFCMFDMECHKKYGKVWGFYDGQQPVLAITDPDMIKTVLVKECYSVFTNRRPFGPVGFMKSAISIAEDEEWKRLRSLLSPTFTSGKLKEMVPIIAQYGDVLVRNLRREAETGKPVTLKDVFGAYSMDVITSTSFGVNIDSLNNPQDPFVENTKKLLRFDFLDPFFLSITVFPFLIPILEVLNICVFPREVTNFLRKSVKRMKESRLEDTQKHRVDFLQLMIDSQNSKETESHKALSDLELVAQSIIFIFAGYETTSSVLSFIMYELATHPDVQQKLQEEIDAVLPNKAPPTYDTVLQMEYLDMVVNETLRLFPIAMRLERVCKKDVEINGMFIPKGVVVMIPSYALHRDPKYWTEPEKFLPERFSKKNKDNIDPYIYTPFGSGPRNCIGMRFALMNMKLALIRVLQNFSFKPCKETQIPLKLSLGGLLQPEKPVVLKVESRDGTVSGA
Ubiquitin carboxyl-terminal hydrolase 1 (Homo sapiens), sequence (O94782 whole entry, looked up): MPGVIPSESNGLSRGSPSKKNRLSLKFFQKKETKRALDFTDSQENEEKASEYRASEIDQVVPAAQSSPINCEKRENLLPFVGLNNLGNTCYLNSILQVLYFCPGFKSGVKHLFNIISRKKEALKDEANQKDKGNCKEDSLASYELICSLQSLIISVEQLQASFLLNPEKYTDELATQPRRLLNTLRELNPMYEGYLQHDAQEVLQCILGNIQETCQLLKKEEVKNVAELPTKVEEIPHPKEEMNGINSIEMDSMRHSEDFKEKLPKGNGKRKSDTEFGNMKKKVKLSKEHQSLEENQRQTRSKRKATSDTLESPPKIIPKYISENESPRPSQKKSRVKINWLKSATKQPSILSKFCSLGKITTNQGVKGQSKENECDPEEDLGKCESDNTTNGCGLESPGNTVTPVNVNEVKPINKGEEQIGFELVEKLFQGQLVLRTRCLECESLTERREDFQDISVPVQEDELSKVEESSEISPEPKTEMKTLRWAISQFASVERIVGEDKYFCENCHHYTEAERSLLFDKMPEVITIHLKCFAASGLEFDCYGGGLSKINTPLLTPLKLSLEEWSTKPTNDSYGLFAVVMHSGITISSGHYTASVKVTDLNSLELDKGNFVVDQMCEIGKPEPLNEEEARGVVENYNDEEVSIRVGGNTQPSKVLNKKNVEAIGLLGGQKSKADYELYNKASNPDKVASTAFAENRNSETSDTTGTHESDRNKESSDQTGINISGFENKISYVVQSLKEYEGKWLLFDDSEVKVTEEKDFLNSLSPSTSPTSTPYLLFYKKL
Cytochrome P450 1A2 (Homo sapiens), sequence (P05177 whole entry, looked up): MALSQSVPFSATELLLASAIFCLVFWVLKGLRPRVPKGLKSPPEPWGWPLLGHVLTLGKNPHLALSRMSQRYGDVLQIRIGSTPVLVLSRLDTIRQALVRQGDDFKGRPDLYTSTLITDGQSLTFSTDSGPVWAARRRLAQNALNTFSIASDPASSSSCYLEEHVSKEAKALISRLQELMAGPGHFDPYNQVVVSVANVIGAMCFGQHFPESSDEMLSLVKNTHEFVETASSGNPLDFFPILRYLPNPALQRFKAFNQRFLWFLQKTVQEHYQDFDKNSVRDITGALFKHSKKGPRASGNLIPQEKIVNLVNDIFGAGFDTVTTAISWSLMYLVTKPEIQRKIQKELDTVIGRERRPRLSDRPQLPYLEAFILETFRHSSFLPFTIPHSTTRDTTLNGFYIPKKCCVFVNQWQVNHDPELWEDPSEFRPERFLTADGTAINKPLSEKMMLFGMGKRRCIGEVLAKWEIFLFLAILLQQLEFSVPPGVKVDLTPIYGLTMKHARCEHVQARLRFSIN
3',5'-cyclic-AMP phosphodiesterase 4B (Homo sapiens), sequence (Q07343 whole entry, looked up): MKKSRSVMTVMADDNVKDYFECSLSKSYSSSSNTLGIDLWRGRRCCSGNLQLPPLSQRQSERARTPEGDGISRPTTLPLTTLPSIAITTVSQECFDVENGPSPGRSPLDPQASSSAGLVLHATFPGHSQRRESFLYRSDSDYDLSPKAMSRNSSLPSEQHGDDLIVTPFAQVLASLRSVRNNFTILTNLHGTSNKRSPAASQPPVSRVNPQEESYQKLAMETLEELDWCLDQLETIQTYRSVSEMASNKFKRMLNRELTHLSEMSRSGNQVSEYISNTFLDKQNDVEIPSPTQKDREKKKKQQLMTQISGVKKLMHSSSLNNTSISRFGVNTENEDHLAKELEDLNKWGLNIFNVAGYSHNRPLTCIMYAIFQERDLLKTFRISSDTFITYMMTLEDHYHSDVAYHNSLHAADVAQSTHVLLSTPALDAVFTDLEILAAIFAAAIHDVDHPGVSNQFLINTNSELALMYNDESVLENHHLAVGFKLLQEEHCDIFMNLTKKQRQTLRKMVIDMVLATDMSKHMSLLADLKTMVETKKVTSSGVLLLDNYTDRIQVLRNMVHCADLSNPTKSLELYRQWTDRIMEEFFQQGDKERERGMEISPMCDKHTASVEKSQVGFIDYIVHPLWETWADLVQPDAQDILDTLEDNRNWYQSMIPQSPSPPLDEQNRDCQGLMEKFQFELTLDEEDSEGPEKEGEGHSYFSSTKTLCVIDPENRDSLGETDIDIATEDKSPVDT

In the case of `O=c1cc(-c2ccc(O)cc2)oc2cc(O[C@H]3OC(CO)C(O)C(O)C3O)cc(O)c12` (some centres not stated), the Potency entry in [1] and in experiment [2] was “inactive” throughout. The compound was classed as inactive in [3]. In [4] (at 57.5 µM (top of the series)), the activity change, negative = inhibition is 6.29% (inactive). Also, the max response in experiment [4] (setting [12]) is -4.63%; in experiment [4] (setting [13]), 3.59%.

Consider `O=c1ccc2ccc(O)cc2o1`, for which the Potency entry in experiment [1], in experiment [2] and in [5] was “inactive” throughout. The activity change, negative = inhibition in experiment [4] (at 57.5 µM (top of the series)) is 5.83% (inactive). Besides, the max response came to 11.1% in experiment [4] (setting [12]) and 19.2% in experiment [4] (setting [13]).

On to `COc1cc2c(cc1OC)C1Cc3ccc(OC)c(OC)c3CN1CC2` (configuration not stated), for which the Potency entry in [6] and in [2] was “inactive” in each case. For the same compound, the compound was classed as inactive in experiment [3]. For the same compound, in [4] (at 57.5 µM (top of the series)), the activity change, negative = inhibition was 8.32% (inactive). For the same compound, the max response in [4] (setting [12]) came out at 12.8%; in experiment [4] (setting [13]), 22.2%.

With `CC1=CC(=O)CC(C)(C)C1(O)/C=C/C(C)=C\C(=O)O` (configuration not stated), the Potency result in [7], in [1] and in experiment [2] was “inactive” in each case. For the same compound, the compound was called inactive in [3]. Besides, in experiment [4] (at 57.5 µM (top of the series)), the activity change, negative = inhibition was 8.24% (inactive) and 1.12% (inactive). In addition, the max response is 12.7% and 14.4% in experiment [4] (setting [12]); 25.4% and 14.8% in experiment [4] (setting [13]).

Take `CC(C)N1CCN(c2ccc(OC[C@@H]3CO[C@@](Cn4cncn4)(c4ccc(Cl)cc4Cl)O3)cc2)CC1`: the activity change, negative = inhibition in experiment [8] is 0.955% [at 17.2 µM] (inactive); in experiment [4] (at 25.7 µM (top of the series)), -0.441% (inactive). In addition, the Potency entry in experiment [9], in experiment [7], in [11], in experiment [6] and in experiment [5] was “inactive” in each case. The activity, negative = inhibition in experiment [10] was 1.27% [at 17.2 µM] (inactive). The Potency in experiment [1] is 1.58 µM (active). In addition, the max response in experiment [4] (setting [12]) was -0.321%; in experiment [4] (setting [13]) it was -3.7%.

Regarding `NC(Cc1c[nH]c2ccccc12)C(=O)O` (configuration not stated), the Potency result in experiment [6] and in [2] was “inactive” each time. Besides, the outcome in experiment [3] was inactive. In addition, the activity change, negative = inhibition in experiment [4] (at 57.5 µM (top of the series)) is 9.94% (inactive). For the same compound, the max response is 25.9% in experiment [4] (setting [12]) and 44.9% in experiment [4] (setting [13]).
